# Hits are enriched below; roughly 22% of the tested compounds scored in any of these assays.
# Measles CPE: protection of cells from measles virus; Measles virus-infected cells, CPE protection, absorbance; protection (pct of control), % at 4 µM; 140,000 tested, 1.5% active; in the data active means protection mostly above about 24%, no sharp cut-off; inactive means mostly below about 26%
# CYP2C19 act: cytochrome P450 2C19 (human) activation. recombinant CYP2C19, luciferin-H EGE luminescence; stronger effect = higher value; 0 = fully inhibited enzyme, 1 = untreated enzyme. activation factor at 5 µM. 96,000 tested, under 10 active. AID 1025;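 active means activation factor of at least 2 at 5 µM in the primary screen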;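 further: 0 = wells with 2.5 mM tranylcypromine and 1 = vehicle-only wells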
# Target sequence (P33261 whole entry, looked up): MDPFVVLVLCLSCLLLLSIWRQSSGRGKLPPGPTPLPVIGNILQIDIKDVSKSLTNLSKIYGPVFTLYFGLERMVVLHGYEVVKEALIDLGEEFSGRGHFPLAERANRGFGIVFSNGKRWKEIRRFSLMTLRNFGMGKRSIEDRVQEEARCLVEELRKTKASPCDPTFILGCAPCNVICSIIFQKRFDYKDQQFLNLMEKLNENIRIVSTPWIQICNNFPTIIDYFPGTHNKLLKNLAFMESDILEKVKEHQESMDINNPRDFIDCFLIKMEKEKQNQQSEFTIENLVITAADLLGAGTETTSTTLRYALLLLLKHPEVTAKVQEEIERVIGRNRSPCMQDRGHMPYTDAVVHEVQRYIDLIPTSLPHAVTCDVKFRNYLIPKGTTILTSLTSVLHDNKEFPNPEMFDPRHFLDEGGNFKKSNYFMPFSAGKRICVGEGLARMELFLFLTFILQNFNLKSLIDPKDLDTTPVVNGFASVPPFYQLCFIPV
# CYP2C19 inhib: inhibitors of human CYP2C19; P33261; inhibition, % at 5 µM; AID 778; 96,000 tested, 21% active; CYP2C19 Supersomes, luciferin-H EGE luminescence, 30 min;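 active means CYP2C19 inhibition above a set limit at 5 µM in the primary screen, cut at about 50% in these data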;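 further: plate controls were negative control wells for no effect and 2.5 mM tranylcypromine positive control for full effect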
# CYP2C9 activ: activators of human CYP2C9 | P11712 | recombinant CYP2C9, luciferin-H conversion, luminescence; stronger effect = higher value; factor 1 = untreated enzyme, 0 = blocked | activation factor at 5 µM | 96,000 tested, 1.4% active;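 active means activation factor of 2 or more for CYP2C9 at a 5 µM dose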;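 further: 0 = sulfaphenazole-blocked wells and 1 = vehicle-only wells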
# CYP2C9 inh: human CYP2C9 inhibition; AID 777; CYP2C9 Supersomes, luciferin-H conversion, luminescence; inhibition, % at 5 µM; P11712; 96,000 tested, 20% active;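 active means blocking of liver enzyme CYP2C9 beyond about 50% at 5 µM, limit read from the data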
# * hit, by the source's call; nt = no result shown.
SMILES,Measles CPE,CYP2C19 act,CYP2C19 inhib,CYP2C9 activ,CYP2C9 inh
Cc1cccc(N2CCN(C(=O)c3cc4n(n3)C(C(F)(F)F)CC(c3ccco3)N4)CC2)c1C (configuration not stated),5,1,1,0.1,88*
O=C(c1ccc(C(=O)N2CCOCC2)nc1)N1CCOCC1,13,1.2,-19,1.3,-25
Nc1sc(-c2ccccc2)cc1C(=O)O,3,0.6,37,0.4,64*
O=C1NC(c2ccccc2)C(C(=O)c2cccs2)C(O)(C(F)(F)F)N1 (configuration not stated),3,1,1,1,-1
CC(C)C(=O)Nc1ccc(C(=O)NN2C(=O)c3ccccc3C2=O)cc1,11,nt,nt,nt,nt
COC(=O)c1ccc2[nH]c(C)c(CN3CCCC3)c(=O)c2c1,48*,1,2,1.1,-12
O=C(CSc1cn(CCNC(=O)c2cccs2)c2ccccc12)NCC1CCCO1 (configuration not stated),16,0.7,34,0.2,81*
CN(Cc1ccccc1)Cc1nc2c(c(=O)n(C)c(=O)n2C)n1CCCc1ccccc1,7,0.2,83*,0.1,94*
COc1ccccc1NC(=O)CSc1nc2ccccc2c(=O)n1CCNC(C)=O,4,0.7,33,0.5,49
CCSc1nnc(NC(=O)C2CCCN(S(=O)(=O)c3cnc[nH]3)C2)s1 (configuration not stated),9,0.8,25,0.3,74*
CC(C)[C@H](NC(=O)c1ccccc1)C(=O)OCC(=O)N1CCCCCC1,3,nt,nt,nt,nt
CCC(Oc1ccccc1)C(=O)N1CC(C)CC(C)C1 (configuration not stated),7,0.5,51*,0.9,12
O=C(CCN1C(=O)C2C3CC(C(Br)C3Br)C2C1=O)OCC(=O)c1ccccc1 (configuration not stated),27,nt,nt,nt,nt
O=C(Nc1nccs1)C12CC3CC(C1)CC(C(=O)Nc1nccs1)(C3)C2,18,0.1,91*,0.2,81*
COc1ccc(-c2noc(C3CCCN(S(=O)(=O)c4cccc(Cl)c4C)C3)n2)cc1OC (configuration not stated),14,0.1,91*,0.2,85*
COc1ccc(/C=N/N=C2\SC(CC(=O)O)C(=O)N2c2ccccc2)c(OC)c1 (configuration not stated),8,nt,nt,nt,nt
Cc1cnc(NC(=O)CSc2nnc(-c3cccs3)n2C)s1,20,0.8,24,0.9,12
Cc1ccccc1NC(=O)c1cccc(N2C(=O)C3C4CCC(C4)C3C2=O)c1 (configuration not stated),15,0.6,40,0.4,57*
NC(=O)Cn1c(=O)n(Cc2ccco2)c(=O)c2c3c(sc21)CCCCC3,5,0.8,21,0.8,18
COc1ccccc1-c1nnc(SCc2nc3ccccc3[nH]2)n1C,17,0.2,80*,0.9,12
CCOc1ccc(S(=O)(=O)N2CCCC2)cc1,2,0.7,32,1.3,-26
CCc1nn(C(C)C(=O)Nc2cccc(C)c2C)c(=O)c2cc3occc3n12 (configuration not stated),21,0.3,71*,0.3,66*
O=C(NCc1cccs1)C1CCCN(c2ncccn2)C1 (configuration not stated),4,0.5,53*,1.2,-18
Cc1ccccc1C(=O)Nc1nnc(-c2ccc(F)cc2)o1,14,1,-3,0.9,13
COc1cc(/C=C(\NC(C)=O)C(=O)Nc2cccc(O)c2)ccc1OC(C)=O,6,nt,nt,nt,nt
SMILES,Measles CPE,CYP2C19 act,CYP2C19 inhib,CYP2C9 activ,CYP2C9 inh
CC(C)c1ccc(CN(C(=O)c2cc3ccccc3oc2=O)C2CCS(=O)(=O)C2)cc1 (configuration not stated),17,0.8,15,0.4,62*
COc1ccc(CN(C)C(=O)COC(=O)c2ccc3c(c2)OCO3)cc1OC,3,0.7,32,0.4,61*
CC1CCCC(NC(=O)c2cn(C)c3ccc(S(=O)(=O)N4CCCC4)cc3c2=O)C1C (configuration not stated),2,0.8,16,0.3,73*
COc1ccc(C(=O)C[n+]2ccc(-c3nnc4n3CCC4)cc2)cc1,13,nt,nt,nt,nt
CCOC(=O)C(Sc1ncn[nH]1)c1ccccc1 (configuration not stated),5,0.4,64*,0.7,26
O=S(=O)(NCc1cc(-c2ccccc2Cl)no1)c1ccc(Cl)cc1,7,0.1,93*,1.9,-87
COC(=O)c1cc(Br)c(=O)n(-c2ccccc2F)c1,4,0.5,51*,1,-2
Cc1ccccc1NC1C=CS(=O)(=O)C1 (configuration not stated),11,0.9,9,0.9,5
O=C(O)c1ccc(NC2=C(N3CCOCC3)C(=O)c3ccccc3C2=O)cc1,4,nt,nt,nt,nt
Cn1cnnc1SCc1ccc(C(=O)N=Nc2c(O)n(C)c3ccccc23)cc1,7,nt,nt,nt,nt
Cc1ccc(S(=O)(=O)N(Cc2cc3cccc(C)c3[nH]c2=O)c2ccccc2)cc1,15,nt,nt,nt,nt
O=C(NCCc1c[nH]c2ccccc12)c1cnc2sccn2c1=O,22,0.1,89*,2.5*,-152
COc1ccc(Nc2nc(C(F)(F)F)nc(C)c2C#N)cc1,16,nt,nt,nt,nt

# Compound activity from PubChem.
